Measured values from the supplement of paper PMC3334620.
Over roughly 33,000 sequences, “E-score (-0.5 to 0.5)” has its median near -0.0059; the highest 2% begin near 0.26. Only a selection was taken, and the highest values are over-represented in it overall.

The sequences below were run against T1, Cin5 (UniProt P40917) (assay: PBM E-score (8-mer binding enrichment) (E-score (-0.5 to 0.5)); higher = stronger / more preferred TF binding). Conditions: protein concentration: 100 nM; construct: GST-full length.
T1 sequence: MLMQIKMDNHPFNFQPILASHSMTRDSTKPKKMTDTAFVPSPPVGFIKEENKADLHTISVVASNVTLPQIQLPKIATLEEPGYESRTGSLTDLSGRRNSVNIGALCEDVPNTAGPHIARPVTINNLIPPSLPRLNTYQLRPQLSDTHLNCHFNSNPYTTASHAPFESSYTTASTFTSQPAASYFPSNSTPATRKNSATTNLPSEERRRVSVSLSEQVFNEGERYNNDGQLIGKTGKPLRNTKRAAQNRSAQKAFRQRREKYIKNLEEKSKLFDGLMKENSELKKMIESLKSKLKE
Outline: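 Full-length yeast transcription factors or their DNA-binding domains, GST-tagged and expressed with PURExpress, were applied at about 100-200 nM to universal all-10-mer Agilent arrays. These arrays had been made double-stranded by primer extension on fresh or once-stripped slides. Detection used fluorescent anti-GST, normalisation used masliner, and E-scores for ungapped eight-base words pooled with reverse complements came from the Universal PBM Analysis Suite.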

Compared with ACGAGAGA, CCTTTGTC is higher in “PBM E-score” value: -0.0604 for the first, -0.0179 for the second.

Compared with CTAGGTTA, AACAGTCA is lower in “PBM E-score” value: 0.118 for the first, -0.041 for the second.

First: GATATTGA
Second: TATATTGA
The “PBM E-score” value of the first is lower: 0.0812 for the first, 0.287 for the second.

Compared with CATATTTA, CATATTGA is lower in “PBM E-score” value: 0.157 for the first, 0.0883 for the second.

Compared with CCTATTAA, CATATTAA is higher in “PBM E-score” value: 0.111 for the first, 0.275 for the second.

First: GCTCCGCA
Second: GGCGGAAA
The “PBM E-score” value of the first is lower: -0.16 for the first, 0.088 for the second.

Going from AGCAGTGA to AAGCTTGC, the “PBM E-score” value falls from 0.2 to -0.0817.

Compared with GTGTAGGA, CACGCGAA is lower in “PBM E-score” value: -0.0437 for the first, -0.0826 for the second.

Going from AACGCGCA to AACGCGCG, the “PBM E-score” value rises from 0.0734 to 0.276.

Going from AACGCGAG to AACGCGAA, the “PBM E-score” value rises from 0.0992 to 0.281.

Compared with AACGCGCT, CCAAAGCG is higher in “PBM E-score” value: -0.0706 for the first, -0.0566 for the second.

Going from CCTTCATA to CTGTCAGC, the “PBM E-score” value rises from 0.0109 to 0.148.

First: CCGTCATC
Second: GCGTCAGC
The “PBM E-score” value of the first is higher: -0.075 for the first, -0.102 for the second.

Compared with ACGTCATC, CAGTCAGC is lower in “PBM E-score” value: 0.259 for the first, -0.0612 for the second.

Going from AAGTCAGC to ACGTCAGT, the “PBM E-score” value falls from 0.293 to -0.12.

Going from ATGTCAGA to AAGTCAGA, the “PBM E-score” value falls from 0.114 to 0.0006.

Going from ATGTCAGC to ACGTCAGC, the “PBM E-score” value rises from 0.272 to 0.394.

Going from ACGTCATG to CGGACTTC, the “PBM E-score” value falls from 0.228 to -0.131.

First: CAGCTAAG
Second: GTAACCCA
The “PBM E-score” value of the first is lower: -0.252 for the first, 0.234 for the second.

Going from ATTCTTAG to GGAGGGGA, the “PBM E-score” value falls from -0.0605 to -0.0844.

Going from CAAGTCCG to ACTGTTGA, the “PBM E-score” value rises from -0.109 to -0.0374.

Going from CCGGGACG to GAACGTCA, the “PBM E-score” value rises from -0.162 to -0.161.

Going from TCTAGAGA to ATGTCATA, the “PBM E-score” value rises from -0.228 to 0.299.

Compared with CTGTCATA, ATGTCATC is higher in “PBM E-score” value: 0.0932 for the first, 0.142 for the second.

First: AACCCCCC
Second: AAGGCTGG
The “PBM E-score” value of the first is lower: -0.468 for the first, -0.277 for the second.

Compared with AGACTCCG, AAAGATGA is higher in “PBM E-score” value: -0.121 for the first, 0.00284 for the second.

Compared with ATGGCAAT, GTTAGTTA is higher in “PBM E-score” value: 0.113 for the first, 0.225 for the second.

Compared with ATTAGTTG, ATTAGTCA is higher in “PBM E-score” value: 0.241 for the first, 0.341 for the second.

Compared with ATTAGTCG, ATTAGTTA is higher in “PBM E-score” value: 0.193 for the first, 0.315 for the second.

Compared with GTTAGTCA, CTTGAGCC is lower in “PBM E-score” value: 0.0867 for the first, -0.241 for the second.

Compared with AGATCATA, GATCCCCC is lower in “PBM E-score” value: 0.186 for the first, -0.426 for the second.

Compared with ATGACTAA, GTGACTAA is lower in “PBM E-score” value: 0.235 for the first, 0.123 for the second.

First: CTGACTTA
Second: ATGACTTA
The “PBM E-score” value of the first is higher: 0.298 for the first, 0.149 for the second.

First: CTGACTAA
Second: GTGACTTA
The “PBM E-score” value of the first is higher: 0.36 for the first, 0.0722 for the second.

Compared with CGTGTAAA, AAGGGTGA is higher in “PBM E-score” value: -0.142 for the first, -0.0502 for the second.

Going from TCGGCCGA to CACGGGAC, the “PBM E-score” value falls from 0.0246 to -0.118.

Going from CATCCCGA to TATCCCGA, the “PBM E-score” value rises from 0.0504 to 0.125.

Going from AATCCCGA to CCTTAGGA, the “PBM E-score” value falls from 0.26 to 0.0118.

First: ATCGTGTC
Second: AATTCGCG
The “PBM E-score” value of the first is lower: 0.0401 for the first, 0.0954 for the second.

Going from AATTCGCC to AATTCGCT, the “PBM E-score” value rises from 0.154 to 0.325.

First: GCACTCGA
Second: GCCTGATA
The “PBM E-score” value of the first is higher: 0.0449 for the first, -0.0274 for the second.

First: CATAGTAC
Second: CATAGTAA
The “PBM E-score” value of the first is lower: 0.0648 for the first, 0.279 for the second.

Compared with TATAGTAA, TATAGTGA is lower in “PBM E-score” value: 0.324 for the first, -0.0129 for the second.

Going from GATAGTAA to TATAGTCA, the “PBM E-score” value falls from 0.195 to 0.0921.

First: AATAGTAG
Second: AATAGTAC
The “PBM E-score” value of the first is higher: 0.144 for the first, 0.05 for the second.

Compared with AATAGTAA, ACTACCAC is lower in “PBM E-score” value: 0.27 for the first, 0.017 for the second.

Compared with TCACCTAA, AACGCTAT is lower in “PBM E-score” value: 0.142 for the first, 0.0739 for the second.

Compared with GTAATCTA, ATAATCTA is lower in “PBM E-score” value: 0.354 for the first, 0.242 for the second.

First: CTAATCGA
Second: GTAATCCA
The “PBM E-score” value of the first is lower: 0.202 for the first, 0.281 for the second.

First: ATAATCCA
Second: ATGATCGA
The “PBM E-score” value of the first is higher: 0.225 for the first, 0.0882 for the second.

Compared with GTAATCGA, GCAATCGA is lower in “PBM E-score” value: 0.275 for the first, 0.0191 for the second.

Compared with GTGATCGA, CTAATCTA is lower in “PBM E-score” value: 0.273 for the first, 0.00395 for the second.

Going from CTAATCCA to CTGATCGA, the “PBM E-score” value falls from 0.219 to -0.179.

First: CTGCCAAA
Second: CGCGCTAC
The “PBM E-score” value of the first is lower: -0.065 for the first, 0.029 for the second.

Going from GACATAGC to ACCGTACA, the “PBM E-score” value falls from 0.0934 to -0.108.
